Results reported in PubChem BioAssay (NCATS).
Results filed as inconclusive are left out. Calls of active or inactive are those of the source. The call rests on the fitted dose curve; in most records, active means well fitted cell-killing curve with a large enough effect; inconclusive means small, poorly fitted or top-dose-only effect, or effect the other way; inactive means no such curve, though single readings can be large or run the other way. Residues, ends and D or L forms follow the SMILES beside them. *: point of attachment. Cbz = O=C(OCc1ccccc1)*

Tests used:
[1] = Quantitative High-Throughput drug screen in 47 multiple myeloma cell lines against the NCATS MIPE library collection: FR4_PLB cell viability assay (AID 1918924; further: nearly all actives have a fitted effect of over 35% in size)
Method in brief: (§1)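 CellTiter-Glo luminescence (ATP) after 48 h compound exposure, 37C/5% CO2; 500 cells/well; MIPE 4.0 approved/investigational drugs pinned in; DMSO = 100%, media only = 0% viability.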

[2] = Quantitative High-Throughput drug screen in 47 multiple myeloma cell lines against the NCATS MIPE library collection: Delta47_JCRB cell viability assay (AID 1918925; further: nearly all actives have a fitted effect of over 45% in size)
Method in brief: (§2)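 qHTS of the MIPE 4.0 collection: 500 myeloma cells/well, 48 h drug exposure at 37C in 5% CO2, then CellTiter-Glo for 5 min at room temperature before luminescence reading.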

[3] = Quantitative High-Throughput drug screen in 47 multiple myeloma cell lines against the NCATS MIPE library collection: EJM_DSMZ cell viability assay (AID 1918926; further: nearly all actives have a fitted effect of over 30% in size)
Method in brief: as §2

[4] = Quantitative High-Throughput drug screen in 47 multiple myeloma cell lines against the NCATS MIPE library collection: AMO1_DSMZ cell viability assay (AID 1918927; further: nearly all actives have a fitted effect of over 30% in size)
Method in brief: as §2

[5] = Quantitative High-Throughput drug screen in 47 multiple myeloma cell lines against the NCATS MIPE library collection: ARP1_JJKsccF8 cell viability assay (AID 1918928; further: nearly all actives have a fitted effect of over 40% in size)
Method in brief: (§3)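 Here, 48 h treatment with MIPE 4.0 agents at 37 °C preceded an ATP luminescence read. Plating density was 500 cells per well.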

[6] = Quantitative High-Throughput drug screen in 47 multiple myeloma cell lines against the NCATS MIPE library collection: Karpas620_DSMZ cell viability assay (AID 1918959); further: nearly all actives have a fitted effect of over 30% in size
Method in brief: as §1

[7] = Quantitative High-Throughput drug screen in 47 multiple myeloma cell lines against the NCATS MIPE library collection: ARD_JJKsccE7 cell viability assay (AID 1918929)
Method in brief: as §2

[8] = Quantitative High-Throughput drug screen in 47 multiple myeloma cell lines against the NCATS MIPE library collection: KMM1_JCRB cell viability assay (AID 1918960); further: nearly all actives have a fitted effect of over 30% in size
Method in brief: as §3

Measured: Potency
Potency means the concentration at half of the fitted maximal effect.

NC(=NCCCCCCN=C(N)N=C(N)Nc1ccc(Cl)cc1)N=C(N)Nc1ccc(Cl)cc1
active: [1] 16.6 µM | [2] 2.64 µM | [3] 2.64 µM | [4] 23.5 µM | [5] 8.33 µM | [6] 18.7 µM

COc1cc(O)c2c(c1)C1OC1C[C@H](O)[C@H](O)C(=O)C=CC[C@H](C)OC2=O (stereo not given in full)
active: [1] 3.32 µM | [2] 4.18 µM | [3] 7.43 µM | [4] 2.96 µM | [5] 4.69 µM | [7] 5.9 µM | [6] 2.64 µM | [8] 4.18 µM

CN[C@H]1[C@@H](O)[C@@H]2O[C@@H]3O[C@H](C)CC(=O)[C@]3(O)O[C@@H]2[C@@H](NC)[C@H]1O
active: [1] 1.66 µM | [2] 1.18 µM | [3] 0.166 µM | [4] 0.418 µM | [5] 1.32 µM | [7] 0.469 µM | [6] 0.743 µM | [8] 0.372 µM

CC(C)C[C@@H](C=O)NC(=O)[C@H](CC(C)C)NC(=O)[C@H](CC(C)C)NC(=O)OCc1ccccc1 (Cbz-Leu-Leu-Leu-aldehyde)
active: [1] 0.59 µM | [2] 0.105 µM | [3] 0.833 µM | [4] 0.105 µM | [5] 0.332 µM | [7] 0.105 µM | [6] 0.148 µM | [8] 0.0833 µM

O=C(O)C(=O)Nc1cccc(C2=NN=N[N]2)c1
not listed: [6]
inactive: all other assays above

COc1cc([C@@H]2c3cc4c(cc3[C@H](O)[C@H]3COC(=O)[C@@H]23)OCO4)cc(OC)c1OC
active: [1] 0.0296 µM | [2] 0.166 µM | [3] 0.59 µM | [4] 0.0264 µM | [5] 0.0526 µM | [7] 0.059 µM | [8] 0.0833 µM

CCOC(=O)C1=C(C)NC(=S)NC1c1cccc(O)c1 (stereo not given)
active: [1] 0.0187 µM | [2] 0.0166 µM | [3] 0.0469 µM | [4] 0.662 µM | [5] 0.105 µM | [7] 0.833 µM | [8] 0.469 µM

O=C(c1ccc(F)cc1)N1CCC[C@H](c2nc(-c3ccc(F)cc3)no2)C1
inactive: all assays above

Oc1ccc(-c2ccc(-c3cc(Nc4cccc(CNC5CC5)c4)n[nH]3)cc2)c(O)c1
active: [1] 0.935 µM | [2] 0.469 µM | [3] 0.935 µM | [4] 1.32 µM | [5] 4.18 µM | [7] 1.18 µM | [6] 1.18 µM | [8] 0.743 µM

CN(C)c1ccc2cc(C(=O)N[C@@H](CCCN=C(N)CCl)C(=O)NCc3ccccc3)ccc2c1
active: [1] 11.8 µM | [2] 18.7 µM | [3] 1.32 µM | [4] 1.66 µM | [5] 18.7 µM | [7] 4.18 µM | [6] 5.9 µM | [8] 1.32 µM

Cn1cc(-c2cnn3c(N)c(Br)c([C@H]4CCCNC4)nc23)cn1
active: [1] 0.132 µM | [2] 0.743 µM | [3] 0.372 µM | [4] 1.48 µM | [5] 3.32 µM | [7] 1.05 µM | [8] 0.372 µM

O=C(O)C[C@H](O)C[C@H](O)C=Cc1c(C2CC2)nc2ccccc2c1-c1ccc(F)cc1
active: [1] 10.5 µM | [2] 8.33 µM | [4] 9.35 µM | [5] 13.2 µM | [7] 4.18 µM | [8] 5.9 µM
inactive: [3]

CNC(=O)c1ccc(Nc2cc(Nc3ccccc3S(=O)(=O)C(C)C)c3cc[nH]c3n2)nc1
active: [1] 4.69 µM | [2] 0.662 µM | [3] 6.62 µM | [4] 2.09 µM | [5] 18.7 µM | [7] 1.87 µM | [6] 1.32 µM | [8] 1.48 µM

C[C@@H]1CC[C@@]2(OC1)OC1CC3C4CC=C5CC(O)CCC5(C)C4CCC3(C)C1[C@@H]2C (stereo not given in full)
not listed: [6]
inactive: all other assays above

NC[C@H]1O[C@H](O[C@H]2[C@@H](O)[C@@H](O[C@H]3O[C@H](CO)[C@@H](O)[C@H](N)[C@@H]3O)[C@H](N)C[C@@H]2N)[C@H](N)C[C@H]1O
inactive: all assays above

Nc1nc(=O)n([C@H]2CSC(CO)O2)cc1F (stereo not given in full)
not listed: [6]
inactive: all other assays above

CC(C)(O)Cn1c(NC(=O)c2ccc(-c3cn[nH]c3)s2)nc2cc(CN3CCOCC3)ccc21
active: [1] 0.743 µM | [2] 0.833 µM | [3] 1.05 µM | [4] 0.469 µM | [5] 1.18 µM | [7] 0.469 µM | [6] 0.662 µM | [8] 0.743 µM

C[C@H](CCC(=O)O)[C@H]1CC[C@H]2[C@@H]3[C@H](O)C[C@@H]4C[C@H](O)CC[C@]4(C)[C@@H]3CC[C@]12C
inactive: all assays above

CC[C@H]1OC(=O)[C@H](C)[C@@H](O[C@H]2C[C@@](C)(OC)[C@@H](O)[C@H](C)O2)[C@H](C)[C@@H](O[C@@H]2O[C@H](C)C[C@H](N(C)C)[C@@H]2O)[C@](C)(OC)C[C@@H](C)C(=O)[C@H](C)[C@@H](O)[C@]1(C)O
not listed: [7]
inactive: all other assays above

Cn1cc(C2=C(c3c4n(c5ccccc35)CCC(CN)C4)C(=O)NC2=O)c2ccccc21 (stereo not given)
active: [1] 18.7 µM | [2] 5.26 µM | [3] 9.35 µM | [4] 10.5 µM | [5] 18.7 µM | [7] 7.43 µM | [6] 9.35 µM | [8] 13.2 µM

C[C@H](NCc1ccc2c(c1)nc(NC(=O)c1ccc(-c3cn[nH]c3)s1)n2CCc1ccccc1)C(C)(C)C
active: [1] 1.05 µM | [2] 0.662 µM | [3] 1.05 µM | [4] 0.662 µM | [5] 1.32 µM | [7] 0.526 µM | [8] 0.833 µM

CC(C)(C)[N+]([O-])=Cc1ccc(S(=O)(=O)O)cc1S(=O)(=O)O
inactive: [1] | [2] | [3] | [5] | [6]

C[C@@]12C(=O)OC(=O)[C@@]1(C)C1CCC2O1
active: [1] 1.48 µM | [2] 0.935 µM | [3] 2.64 µM | [5] 0.833 µM | [7] 1.66 µM | [6] 2.96 µM | [8] 0.743 µM

CC1(C)CC(O)CC(C)(C)N1[O]
not listed: [4] | [7]
inactive: all other assays above
